In PubChem BioAssay (NCATS):
Inconclusive results are not listed. Active and inactive are the calls of the source. Calls follow the shape of the dose curve; as a rule, active = well fitted curve in the direction sought with a large enough effect; inconclusive = small, poorly fitted or top-dose-only effect, or another doubt; inactive = no such curve, though single readings can be large; an effect the other way counts as inactive or inconclusive. Where a SMILES comes first, the peptide text is derived from it. [ ]: non-standard residue; d: D form. Nle = CCCC[C@H](N)C(=O)O

Test system: Zika virus NS2B-NS3 protease
Test: Primary screen GU AMC qHTS for Zika virus inhibitors (AID 1347154);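 also: 0% = no-inhibitor control and -100% = no-enzyme control; nearly all actives have a fitted effect of over 70% in size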
Settings: Zika NS2B-NS3 unlinked protease, AMC fluorogenic substrate; series mostly up to 54.1 µM
In short: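 Unlinked Zika NS2B hydrophilic domain/NS3 protease domain noncovalent complex (25 nM final) in 10 mM Tris-HCl pH 8.0, 0.01% Tween 20, with AMC peptide substrate. Fluorescence (ex 340, em 450 nm) change over 15 min, room temperature; percent inhibition fitted to 4-parameter Hill equation.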

Potency, inactive:
C[C@@](N)(C(=O)O)[C@@H]1C[C@@H]1C(=O)O
CCCCCCCCCCCCCCCCCCc1ccc(C(=O)/C=C/C(=O)O)cc1
O=C(Nc1ccccc1)C12CC1/C(=N\O)c1ccccc1O2 (stereo not drawn)
O=Nc1ccc(O)c2ncccc12
O=C(O)c1ccncc1
NC(C(=O)O)c1cc(O)cc(O)c1 (stereo not drawn)
N[C@H](CS)C(=O)O
CC[N+]1(C)C2CCC1CC(OC(=O)[C@H]1CCC(C(=O)OC3CC4CCC(C3)[N+]4(C)CC)(c3ccccc3)c3ccccc31)C2 (stereo partly drawn)
C[N+]1(Cc2ccccc2)CCC(C(=O)OCC2CCCC2)CC1 (stereo not drawn)
CCCN1CCCC(c2cccc(S(C)(=O)=O)c2)C1 (stereo not drawn)
COc1ccccc1C1(O)CCN(CCCn2c3ccccc3c3ccccc32)CC1
NC1=NC2C(N=C(Br)N2[C@@H]2O[C@H]3COP(=O)(O)O[C@@H]3[C@@H]2O)C(=O)N1 (stereo partly drawn)
C[C@H](CCC(=O)NCCS(=O)(=O)O)C1CC[C@H]2C3CC[C@@H]4C[C@H](O)CC[C@]4(C)C3C[C@H](O)[C@]12C (stereo partly drawn)
COC(C)(C)CCCC(C)C/C=C/C(C)=C/C(=O)O (stereo not drawn)
NC(C(=O)O)c1cccc(O)c1 (stereo not drawn)
CC(C)ON(CC(=O)NO)S(=O)(=O)c1ccc(-c2ccccc2)cc1
N[C@](CC1c2ccccc2Oc2ccccc21)(C(=O)O)[C@H]1C[C@@H]1C(=O)O
N#Cc1ccccc1OCC(O)CNCCNC(=O)Nc1ccccc1 (stereo not drawn)
Oc1ccc(-c2c(-c3ccccc3)nn3c(C(F)(F)F)cc(C(F)(F)F)nc23)cc1
CCCCCCCCCCC1=C(C)C(=O)C(OC)=C(OC)C1=O
CCCCC[C@H](O)/C=C/C=C\CCCCCCCC(=O)O
COc1cccc2c1C(=O)c1c(O)c3c(c(O)c1C2=O)C[C@@](O)(C(=O)CO)C[C@@H]3O[C@@H]1C[C@H](N)[C@H](O)[C@H](C)O1
NCCCCCc1cnc[nH]1
CCC(N)(C(=O)O)c1ccc(C(=O)O)cc1 (stereo not drawn)
Nc1ncnc2c1ncn2C1O[C@H](COP(=O)(O)O)[C@@H](O)[C@H]1O (stereo partly drawn)
COC(=O)C1=C(C)NC(C)=C(C(=O)NCCCN2CCC(c3ccccc3)(c3ccccc3)CC2)C1c1ccc([N+](=O)[O-])cc1 (stereo not drawn)
C=CCn1c(=O)c2c(nc(-c3ccccc3)n2C)n(C)c1=O
C=NCc1cc2c(OC[C@@H](O)CNC(C)(C)C)cccc2[nH]1
CCCC[C@@H](C=O)NC(=O)[C@H](CC(C)C)NC(=O)[C@H](CC(C)C)NC(C)=O (Ac-Leu-Leu-[Nle]-aldehyde)
N[C@H](C(=O)O)[C@H]1C[C@H]1C(=O)O
CC(=O)OCOC(c1ccc2ccccc2c1)P(=O)(OCOC(C)=O)OCOC(C)=O (stereo not drawn)
C[C@@H](N)CCCP(=O)(O)O
CC(C)n1cnc2c(NCc3ccccc3)nc(NCCO)nc21
[C-]#[N+]c1cc(-c2ccncc2)c(C)[nH]c1=O
Cc1ccc2c(c1)C(=O)C1(O)CCN(c3ccccc3)C1=N2 (stereo not drawn)
Cn1cnc2nc(NCCO)nc(NCc3ccccc3)c21

Activity change, negative = inhibition, inactive:
CCCCCCCCCCCCCCCCOC[C@H](COP(=O)([O-])OCC[N+](C)(C)C)OC(=O)NC 0.721% [at 6.83 µM]
CCCCCCCCCCCCCCCC(=O)OCC(COP(=O)(O)O)OC(=O)CCCCCCCCCCCCCCC (stereo not drawn) 13.2% [at 6.83 µM]
CCCCC/C=C\C/C=C\CCCCCCCC(=O)O[C@@H](CO)COC(=O)CCCCCCCCCCCCCCCCC 7.9% [at 6.83 µM]

Test system: not listed separately
Test: Primary qHTS for small molecule stabilizers of the endoplasmic reticulum resident proteome: Secreted ER Calcium Modulated Protein (SERCaMP) assay (AID 1508630); also: % is scaled to controls: 0 for no effect and ±100 for the full control effect
Settings: SH-SY5Y GLuc-SERCaMP (Gaussia luciferase released on ER calcium loss) secretion, thapsigargin, luminescence; series mostly up to 38.4 µM
In short: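 The SH-SY5Y reporter protocol was run at 3 concentrations up to 38.3 uM (primary) or 11 concentrations (follow-up): 16 h compound, 100 nM thapsigargin for 4 h, then extracellular luciferase luminescence.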

Potency, inactive:
C[C@@](N)(C(=O)O)[C@@H]1C[C@@H]1C(=O)O
CCCCCCCCCCCCCCCCCCc1ccc(C(=O)/C=C/C(=O)O)cc1
O=C(Nc1ccccc1)C12CC1/C(=N\O)c1ccccc1O2 (stereo not drawn)
O=Nc1ccc(O)c2ncccc12
O=C(O)c1ccncc1
NC(C(=O)O)c1cc(O)cc(O)c1 (stereo not drawn)
N[C@H](CS)C(=O)O
CC[N+]1(C)C2CCC1CC(OC(=O)[C@H]1CCC(C(=O)OC3CC4CCC(C3)[N+]4(C)CC)(c3ccccc3)c3ccccc31)C2 (stereo partly drawn)
C[N+]1(Cc2ccccc2)CCC(C(=O)OCC2CCCC2)CC1 (stereo not drawn)
CCCN1CCCC(c2cccc(S(C)(=O)=O)c2)C1 (stereo not drawn)
COc1ccccc1C1(O)CCN(CCCn2c3ccccc3c3ccccc32)CC1
NC1=NC2C(N=C(Br)N2[C@@H]2O[C@H]3COP(=O)(O)O[C@@H]3[C@@H]2O)C(=O)N1 (stereo partly drawn)
C[C@H](CCC(=O)NCCS(=O)(=O)O)C1CC[C@H]2C3CC[C@@H]4C[C@H](O)CC[C@]4(C)C3C[C@H](O)[C@]12C (stereo partly drawn)
COC(C)(C)CCCC(C)C/C=C/C(C)=C/C(=O)O (stereo not drawn)
NC(C(=O)O)c1cccc(O)c1 (stereo not drawn)
CC(C)ON(CC(=O)NO)S(=O)(=O)c1ccc(-c2ccccc2)cc1
N[C@](CC1c2ccccc2Oc2ccccc21)(C(=O)O)[C@H]1C[C@@H]1C(=O)O
N#Cc1ccccc1OCC(O)CNCCNC(=O)Nc1ccccc1 (stereo not drawn)
Oc1ccc(-c2c(-c3ccccc3)nn3c(C(F)(F)F)cc(C(F)(F)F)nc23)cc1
CCCCCCCCCCC1=C(C)C(=O)C(OC)=C(OC)C1=O
CCCCC[C@H](O)/C=C/C=C\CCCCCCCC(=O)O
COc1cccc2c1C(=O)c1c(O)c3c(c(O)c1C2=O)C[C@@](O)(C(=O)CO)C[C@@H]3O[C@@H]1C[C@H](N)[C@H](O)[C@H](C)O1
NCCCCCc1cnc[nH]1
CCC(N)(C(=O)O)c1ccc(C(=O)O)cc1 (stereo not drawn)
Nc1ncnc2c1ncn2C1O[C@H](COP(=O)(O)O)[C@@H](O)[C@H]1O (stereo partly drawn)
COC(=O)C1=C(C)NC(C)=C(C(=O)NCCCN2CCC(c3ccccc3)(c3ccccc3)CC2)C1c1ccc([N+](=O)[O-])cc1 (stereo not drawn)
C=CCn1c(=O)c2c(nc(-c3ccccc3)n2C)n(C)c1=O
C=NCc1cc2c(OC[C@@H](O)CNC(C)(C)C)cccc2[nH]1
CCCC[C@@H](C=O)NC(=O)[C@H](CC(C)C)NC(=O)[C@H](CC(C)C)NC(C)=O (Ac-Leu-Leu-[Nle]-aldehyde)
N[C@H](C(=O)O)[C@H]1C[C@H]1C(=O)O
CC(=O)OCOC(c1ccc2ccccc2c1)P(=O)(OCOC(C)=O)OCOC(C)=O (stereo not drawn)
C[C@@H](N)CCCP(=O)(O)O
CC(C)n1cnc2c(NCc3ccccc3)nc(NCCO)nc21
[C-]#[N+]c1cc(-c2ccncc2)c(C)[nH]c1=O
Cc1ccc2c(c1)C(=O)C1(O)CCN(c3ccccc3)C1=N2 (stereo not drawn)
Cn1cnc2nc(NCCO)nc(NCc3ccccc3)c21

Activity change, negative = inhibition, inactive:
CCCCCCCCCCCCCCCCOC[C@H](COP(=O)([O-])OCC[N+](C)(C)C)OC(=O)NC 5.26% [at 3.88 µM]
CCCCCCCCCCCCCCCC(=O)OCC(COP(=O)(O)O)OC(=O)CCCCCCCCCCCCCCC (stereo not drawn) -28.1% [at 3.88 µM]
CCCCC/C=C\C/C=C\CCCCCCCC(=O)O[C@@H](CO)COC(=O)CCCCCCCCCCCCCCCCC 6.55% [at 3.88 µM]
